Experimental findings from PubChem BioAssay (NCATS) are described below.

Records with an inconclusive call do not appear. The source made the active and inactive calls. Calls follow the shape of the dose curve; as a rule, active = well fitted inhibition curve with a large enough effect; inconclusive = small, poorly fitted or top-dose-only effect; inactive = no such curve, though single readings can be large or run the other way.

Sequence of Rap guanine nucleotide exchange factor 3 (Homo sapiens) (O95398 whole entry, looked up): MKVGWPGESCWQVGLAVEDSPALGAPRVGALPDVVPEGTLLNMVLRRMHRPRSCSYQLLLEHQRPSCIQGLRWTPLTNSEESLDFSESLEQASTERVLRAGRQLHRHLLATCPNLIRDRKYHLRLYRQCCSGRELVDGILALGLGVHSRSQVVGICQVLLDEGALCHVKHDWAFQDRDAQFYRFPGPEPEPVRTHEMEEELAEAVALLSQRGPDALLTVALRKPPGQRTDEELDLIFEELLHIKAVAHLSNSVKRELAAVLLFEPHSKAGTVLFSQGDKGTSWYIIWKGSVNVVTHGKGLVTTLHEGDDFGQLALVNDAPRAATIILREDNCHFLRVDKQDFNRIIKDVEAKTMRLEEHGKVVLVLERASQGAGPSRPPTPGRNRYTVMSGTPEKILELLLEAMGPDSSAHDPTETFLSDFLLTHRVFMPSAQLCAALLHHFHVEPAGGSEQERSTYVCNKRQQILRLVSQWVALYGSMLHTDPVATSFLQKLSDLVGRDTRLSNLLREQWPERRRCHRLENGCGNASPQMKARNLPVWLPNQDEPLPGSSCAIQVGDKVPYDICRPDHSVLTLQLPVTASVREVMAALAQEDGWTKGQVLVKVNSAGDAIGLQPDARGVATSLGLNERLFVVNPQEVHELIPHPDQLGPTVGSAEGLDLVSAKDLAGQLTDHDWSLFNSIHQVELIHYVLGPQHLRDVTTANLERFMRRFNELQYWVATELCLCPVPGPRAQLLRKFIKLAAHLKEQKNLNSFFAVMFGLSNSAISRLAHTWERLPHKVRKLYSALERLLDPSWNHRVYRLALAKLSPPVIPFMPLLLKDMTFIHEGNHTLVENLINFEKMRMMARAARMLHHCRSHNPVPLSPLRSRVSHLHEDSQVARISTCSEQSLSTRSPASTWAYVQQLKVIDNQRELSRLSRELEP

The target of the experiment is Rap guanine nucleotide exchange factor 3 (Homo sapiens) (UniProt O95398). In words: Confirmatory qHTS for antagonist of cAMP-regulated guanine nucleotide exchange factor 3 (EPAC1) (AID 1645880). Also: nearly all actives have a fitted effect of over 55% in size. The settings on record: EPAC1 Rap1B-BODIPY-GDP exchange, fluorescence; series mostly up to 115 µM. The source says:
Assay Provider (PI): Xiaodong Cheng Ph.D. The University of Texas Medical Branch, […], TX MLPCN Grant: NS066510 In multi-cellular eukaryotic organisms, the effects of cAMP are transduced by two ubiquitously-expressed intracellular cAMP receptors, the classic protein kinase A/cAMP-dependent protein kinase (PKA/cAPK) and the more recently discovered exchange protein directly activated by cAMP/cAMP-regulated guanine nucleotide exchange factor (EPAC/cAMP-GEF). Both PKA and EPAC are ubiquitously expressed in all tissues, and an increase in intracellular cAMP levels will lead to the activation of both PKA and EPAC. Therefore, careful dissections of the individual role and relative contribution of EPAC and PKA within the overall cAMP signaling in various model systems are critical for further elucidating the mechanism of cAMP signaling. To date no EPAC-specific antagonists and agonist, as well as isoform-specific agonists have been reported, and developing EPAC-specific pharmacological probes to determine the physiological functions that EPAC play in the overall cAMP-mediated signaling remains a major challenge within the research field. Furthermore, identified regulators of EPAC may lead to new mechanism-based therapeutic strategies specifically targeting the EPAC / cAMP-signaling components as EPAC has been implicated to play important roles in major human pathological conditions such as diabetes, heart disease, and cancer. This qHTS will be used to screen the Molecular Libraries Small Molecule Repository (MLSMR) as a concentration-titration series using the NCGC unique quantitative screening (qHTS) platform to find activators for EPAC1. In addition, this assay will also be used as a counterscreen for the EPAC2 qHTS. This fluorescent based assay is developed and validated for EPAC1 that measures exchange using EPAC effector Rap1 complex with BODIPY-GDP, a GDP analog with a tethered fluorophores. Activators are identified by monitoring the change in fluorescence signal as the exchanged free BODIPY-GDP has a reduced fluorescence compared to Rap1-bound BODIPY-GDP. Increase in signal (activation) is the desired outcome for the EPAC1 agonist while no activity in this assay is desired for the EPAC2 agonist counterscreen. Reference: [1] de Rooij, J., Zwartkruis, F. J., Verheijen, M. H., Cool, R. H., Nijman, S. M., Wittinghofer, A., and Bos, J.L. (1998) Nature 396, 474-477. Kawasaki, H., Springett, G. M., Mochizuki, N., Toki, S., Nakaya, M., Matsuda, M., Housman, D. E., and Graybiel, A. M. (1998) Science 282, 2275-2279.
Briefly, three uL of reagents (100 nM EPAC1, 250 nM RAP1B-BODIPY-GDP, 50 uM GDP) were dispensed into a 1536-well Greiner black solid-bottom medium binding assay plate. Controls and test compounds (23 nL) were transferred to the plate via a Kalypsys pin tool equipped with a 1536-pin array. The plates were centrifuged at 1,000 rpm for 15 seconds followed by 5 minute incubation at room temperature. The assay plates were read at 5 minute intervals for 30 minutes in the ViewLux plate reader using 480nm excitation and 540nm emission filters. The results were normalized to the […] positive control ATA and DMSO.
On the technique in general: Quantitative high-throughput screening tests each substance at several concentrations.
As to `CC(C)[C@@H](C)/C=C/[C@@H](C)[C@H]1CC[C@H]2/C(=C/C=C3\C[C@@H](O)CC[C@@H]3C)CCC[C@]12C`, the result was inactive.

As for `CC1CC(OC(=O)C(O)c2ccccc2)CC(C)(C)C1` (stereo unspecified), the result was inactive.

In the case of `NC(=O)Oc1ccc(Cc2ccccc2)cc1`, the molecule was classed as inactive.

For `Oc1ccc(/C=C/c2cc(O)cc(O)c2)cc1`, the molecule was classed as inactive.

For the molecule `O=C(NNCS(=O)(=O)O)c1ccncc1`, the molecule was classed as inactive.

In the case of `COc1cc(NCCCC(C)N)c2ncccc2c1` (stereo unspecified), the molecule was called inactive.

Regarding `CCCCC(=O)O[C@H]1CC[C@H]2[C@@H]3CCc4cc(O)ccc4[C@H]3CC[C@]12C`, the call was inactive.

For the molecule `COc1ccc(/C=C/C(=O)O)cc1`, the call was inactive.

Take `CCOC(=O)Oc1c(OC)cc(C(=O)O[C@@H]2C[C@@H]3CN4CCc5c([nH]c6cc(OC)ccc56)[C@H]4C[C@@H]3[C@H](C(=O)OC)[C@H]2OC)cc1OC`: the outcome was inactive.

On to `COc1ccc2c(c1)N(C[C@H](C)CN(C)C)c1ccccc1S2`, for which the molecule was classed as inactive.

With `CSc1nc2cc(Oc3cccc(Cl)c3Cl)c(Cl)cc2[nH]1`, the call was inactive.
